# Test results reported in ChEMBL document CHEMBL4513216, “Probing the Open Global Health Chemical Diversity Library for Multistage-Active Starting Points for Next-Generation Antimalarials” (ACS Infect Dis, 2020).
# The campaign covered roughly 69,000 compounds. About 8,600 (12%) showed an effect of 50% or more. The full list was thinned out, with strong results kept by preference.
# Tested on: Plasmodium berghei
# Experiment: Screen against P. berghei liver stage (PbLuc), transformed with Luciferase, at 10uM
# Assay type: functional, HepG2
# Conditions: tested at 10 uM
row,Compound,INHIBITION [%]
1,COc1ccc(CC(=O)N2CC[C@@H](OC)[C@@H]2Cc2cccnc2)cc1,38.5
2,N#CC1CCCN(C(=O)Cn2ncc(N3CCCC3)cc2=O)C1 (stereo unspecified),44.9
3,CNC(=O)CNC(=O)c1ccc(-c2scnc2C)nc1,-89.4
4,Cn1cc(CCNCc2cc(Br)c3c(c2)OCO3)cn1,37.6
5,CC(=O)NCCC1CCCCN1C(=O)c1cccc(CCC(C)(C)O)c1 (stereo unspecified),19.7
6,O=C(NCc1cccnc1)N1CCc2ncnc(C3CC3)c2CC1,-14.3
7,COc1cc(CN2CC[C@@H](N3CCCCCC3)[C@H](O)C2)cc(Cl)c1OC,1.56
8,CC(O)(CCc1ccccc1)CNC(=O)c1ccsc1 (stereo unspecified),50.2
9,CC(NC1CCN(CCc2ccncc2)CC1)c1cnn(C(C)C)c1 (stereo unspecified),37.9
10,COc1cc(C)ccc1OCC(=O)NS(=O)(=O)c1cccnc1,-16
11,Cn1cc(CN2CCCC3(CCN(C(=O)c4ccccn4)C3)C2)cn1 (stereo unspecified),11.3
12,CC(=O)N1CCCC1c1ccc(-c2c(C)noc2C)cn1 (stereo unspecified),25.6
13,Cc1ccccc1-n1cc(-c2ccnc(N[C@@H](CO)C(C)C)n2)cn1,8.7
14,CCc1c(C)n(CCOC)c2nc3ccccc3n2c1=O,-7.81
15,CC(C)c1nc(C2CCCN2CCOCC2CC2)no1 (stereo unspecified),12.3
16,COCCN1CCc2cc(C(=O)N(C)C)c(NCC3CC3)nc2CC1,-27.9
17,COc1cccc(OCC(=O)N2CCOc3ccncc32)c1,-28.9
18,Cc1ccccc1OCCN1CCCC1CS(N)(=O)=O (stereo unspecified),-55.2
19,COCC1CC2(CCN(Cc3cnn(C)c3)CC2)CN1C(C)C (stereo unspecified),37.5
20,CC(C)c1nnc2n1CCN(C(=O)c1ccc(N(C)C)nn1)C2,4.71
21,Cc1nc2ccc(Cl)cn2c1CN1CCN(S(=O)(=O)N2CCCC2)CC1,57.55
22,O=C(NCCCN1CCOCC1)c1cccc(OCc2ccccc2)c1,30

row,Compound,INHIBITION [%]
1,CC(C)c1cnc(CN(C)C2CCN(CCCc3cnn(C)c3)C2)o1 (stereo unspecified),-7.31
2,C[C@@H]1CN(c2nc(O)cc(Cc3ccccc3F)n2)C[C@H](C)O1,15.5
3,COCC(=O)N1CCCn2c(CN3CCCC3)nnc2C1,56.6
4,O=C(CCn1cccn1)NCCOc1cccc(Cl)c1,54.4
5,CNC(=O)Nc1cc(-c2ccccc2C)nn1CCO,-60
6,Cc1nc(N2CCCC2)ncc1-c1cc(O)nc(N2CCN(C)CC2)n1,20.1
7,Cc1nc(Nc2cnccn2)cc(C2CN(C(C)C)C2)n1,-21.4
8,Cc1csc(C2CCCCN2C(=O)c2cn[nH]c2C)n1 (stereo unspecified),11.6
9,CN(CCNC(=O)c1cnc(-c2ccccc2)nc1)S(C)(=O)=O,57.1
10,Cc1ccc(C(=O)N2CCC(n3cc(CO)nn3)CC2)cn1,55.9
11,CN(Cc1ccc(CCC(C)(C)O)cc1)Cc1cccc(O)c1,22.5
12,Cc1cccc(CN2C(=O)CC[C@@H]3[C@H]2CCN3Cc2cccnc2)n1,31.1
13,CN(C)C(=O)CO[C@@H]1CN(Cc2ccccc2F)[C@@H]2CCCO[C@@H]21,-1.83
14,CC(C)N(CCNCc1ccc(C#N)cc1)C1CC1,-8.45
15,COc1ccc(-c2nc3c([nH]2)CCNC3C(=O)O)c2ccc(C)nc12 (stereo unspecified),36.6
16,CN(Cc1ccc2c(c1)OCCO2)C(=O)NCCc1cnn(C)c1,47.6
17,Cc1cc(CN(C2CC2)C(C)C(C)C)on1 (stereo unspecified),-21.8
18,Cc1ccc(N2CC[C@@H]3[C@@H]2CCN3C(=O)c2cscn2)nn1,18.5
19,NC(=O)Cn1nc(-c2ccccc2F)ccc1=O,15.4
20,CC1COCCN1C(=O)c1cnccn1 (stereo unspecified),53.5
21,O=C(Cc1c[nH]c2ccccc12)N1CCC(Nc2cccnn2)CC1,21.8
22,O=C(NCCNC(=O)C1CCCCC1)NCCn1cccc1,18.6

row,Compound,INHIBITION [%]
1,CCN(CC1CCCO1)C(=O)Nc1cc(C)ccc1S(C)(=O)=O (stereo unspecified),-12.2
2,Cc1ncc(CN2CCCC(O)(c3ccc(F)cc3)CC2)n1C (stereo unspecified),21.255
3,CN(Cc1cc(C2CC2)[nH]n1)C(=O)C(c1cccnc1)N1CCCC1 (stereo unspecified),68.4
4,Cc1nc2cc(CNC(=O)C3CC(=O)N(CCN(C)C)C3)ccc2n1C (stereo unspecified),-4.35
5,c1ncc(-c2ccc(C3CNCCO3)nc2)cn1 (stereo unspecified),24.8
6,CNC(=O)[C@H]1C[C@H]2CN(C(=O)Nc3ccc(F)cc3)C[C@@H]1O2,13.4
7,COCC(=O)N1CC[C@]2(O)CCN(Cc3ccsc3)C[C@@H]2C1,10.5
8,Cn1cc(C2CC(=O)NC23CCN(Cc2nccs2)CC3)cn1 (stereo unspecified),-0.371
9,CCOCc1cnc2n1CCN(C(=O)C1=CCCC1)C2C (stereo unspecified),5.96
10,CCc1noc(C(C)N(C)CC(=O)Nc2ccc(Br)cc2C)n1 (stereo unspecified),74
11,Cc1nc2c(c(NCCc3nc(C)c(Cl)s3)n1)CCNCC2,18.5
12,COc1ccc(NS(=O)(=O)C=c2[nH]c(=O)n3cccc3c2=O)cc1Cl,86.4
13,O=C1NCCCCC1Sc1ccccc1F (stereo unspecified),13.6
14,CCCC(=O)N(C)Cc1nc(N2CCCC2)ncc1-c1ccncc1,14.855
15,O=C1CCCCN1CSc1nnnn1-c1ccc(Cl)cc1,30.4
16,Cn1cc2ncn(CCC3CCN(Cc4ccccc4)C3)c(=O)c2n1 (stereo unspecified),42.1
17,COc1ccnc(N2C[C@H]3CC[C@@H](C2)N(CC2CCC2)C3=O)n1,32.1
18,CC(NCc1cnc(C2CCC2)s1)c1ccc(-n2cccn2)cc1 (stereo unspecified),59.4
19,O=C(Cc1ccn[nH]1)Nc1cncc(Br)c1O,22.6
20,Cc1cccc(-c2nc(CN3CCCC3Cn3cc(C)cn3)no2)c1 (stereo unspecified),83.2
21,c1ccc(Oc2cccc(OC34CCCN(CC3)C4)c2)cc1 (stereo unspecified),65.7
22,COC(=O)c1cccnc1N1CCC(Oc2cccc(F)c2)CC1,58.4

row,Compound,INHIBITION [%]
1,Cc1noc(C)c1-c1ccc(C2CCCN2C(=O)Cn2ccnc2)nc1 (stereo unspecified),53.2
2,CCc1c(C(=O)N2CC(C)OC(C)(C)C2)cnn1-c1ccccn1 (stereo unspecified),2.97
3,CC(=O)N1CCCC(C(=O)c2cnn(-c3ccc(F)cc3)c2N)C1 (stereo unspecified),24.425
4,O=C(CN1CCOCC1)Nc1cc(C(F)(F)F)ccc1-n1cccc1,42.6
5,Cc1cnn(CCC(=O)N2CCCC(c3nc(C)c(C)s3)C2)c1 (stereo unspecified),-7.35
6,CNc1ncccc1CN1CCCCC1c1cc(C)n2ccnc2n1 (stereo unspecified),13
7,CCC1c2ccsc2CCN1C(=O)NCc1cccnc1N(C)C (stereo unspecified),16.97
8,O=C(NC(Cc1ccsc1)c1nccs1)C1CC1 (stereo unspecified),12.3
9,CC(CCc1ccccc1)N1CCC(C(=O)Nc2ccccn2)CC1 (stereo unspecified),-6.46
10,O=C1CC(NS(=O)(=O)c2ccc(Br)cc2)CN1 (stereo unspecified),53.7
11,Cc1nc(CN2CCC3(CCCN(Cc4cccnc4)C3)C2=O)cs1 (stereo unspecified),36.2
12,Cc1cc(C)nc(C2CCCN2S(=O)(=O)N2CCOCC2)n1 (stereo unspecified),43.4
13,O=C(N1CCCC1)N1CC[C@H]2OCC[C@@]2(COc2ncccc2F)C1,4.1
14,Cc1ccc(OCc2nc(CNCC3CN(C)CCO3)cs2)cc1 (stereo unspecified),-45.6
15,CCN1CCN(C(=O)NCc2ccccc2Cn2cncn2)CC1,32.7
16,Cc1cc(C(F)(F)F)nc(CCNc2nc(C)nc3c2cnn3C)n1,15.3
17,CC(C)n1[nH]c(=O)c2c1NC(=O)CSC2C1CCCCC1 (stereo unspecified),62.5
18,COc1ccc(C(=O)N2CCCS2(=O)=O)cc1,-11.4
19,O=C1OCCN1CCNC(=O)C1(N2CCCCC2)Cc2ccccc2C1,6.54
20,CCN(CC)C(=O)CNC(=O)N1CCC(c2ccc(OC)cc2)C1 (stereo unspecified),21.7
21,N#Cc1ccccc1OCCN1CCCC1Cn1cncn1 (stereo unspecified),48.1
22,Cn1cccc(NC(=O)NCc2cccc(CO)c2)c1=O,42.4

row,Compound,INHIBITION [%]
1,Cn1ncc2ccc(C3CCCN(Cc4cccs4)C3)nc21 (stereo unspecified),20.74
2,CNC(=O)c1sc2ccccc2c1CC1CCCCN1Cc1ncc[nH]1 (stereo unspecified),42.2
3,Cc1cc(C)n(CC2CCCN2C(=O)c2nccc3ccccc23)n1 (stereo unspecified),-144
4,COCCN1CCC2(CC1)CN(C(=O)Cc1cccnc1)CCO2,14.9
5,C1CCC(NCCN2CCOCC2)C1,5.41
6,Fc1ccc(CC2CCN(Cc3nccs3)CC2)cc1,38.7
7,CC(C)Cc1ncc2c(n1)CN(c1cc(NCCO)nc(N)n1)C2,27.7
8,CC(=O)N(CCc1nc(-c2cc(C(N)=O)oc2C)cs1)C(C)C,74
9,Cc1ccccc1-n1cc(CNC(=O)CC2C(=O)NCCN2C)cn1 (stereo unspecified),4.68
10,COc1ccccc1N1CCN(C(=O)c2ccoc2)CC1,-17.4
11,CC(C)Nc1nc2c(c(NC3CC3)n1)CCN(Cc1nccn1C)CC2,60.3
12,CC1CN(c2ncccc2C(=O)Nc2cccc3c2CCCC3)CCN1 (stereo unspecified),-63.6
13,COCC(=O)N1CCC2(CC1)CN(c1ccccn1)CCO2,62.5
14,Cc1noc([C@@H](C)NCc2cccc(Cl)c2)c1C(=O)O,48.2
15,CSc1nccc(N2CCC3(CCCN(Cc4cccc(C)c4)C3)C2)n1 (stereo unspecified),69.9
16,CCCc1cc(NC(=O)c2ccc(Cl)c(N3CCNC3=O)c2)n[nH]1,-26.4
17,Cc1ccc(Cl)c(NC(=O)c2cccc(CN3CC[C@H](O)C3)c2)c1,43.9
18,O=C(NCCCN1CCCCC1)c1ccc(-n2ccc3ccccc32)s1,84.5
